Assay results published in PubChem BioAssay (EPA / NIEHS).
Where “and” joins values, the source holds several entries; their conditions need not be identical. Identical values can stand only once. Where a structure was tested more than once in an assay, its records may differ in their call. Calls of active or inactive are those of the source. The calls were made as follows: active = hit-call score of the fitted dose curve at least 0.9, where 1 is the maximum; inactive = score below 0.9.

How the values were obtained:
[1] = molecular target: Nuclear respiratory factor 1 (Homo sapiens) (UniProt Q16656); assay: ATG_NRF1_CIS: Attagene CIS-FACTORIAL HepG2 Assay for human Nuclear Respiratory Factor 1 (NRF1) Orphan Gene (AID 2282987); conditions: HepG2 NRF1 cis-element reporter, Attagene multiplex; actives raise or lower the signal
Sequence of Nuclear respiratory factor 1 (Homo sapiens) (Q16656 whole entry, looked up): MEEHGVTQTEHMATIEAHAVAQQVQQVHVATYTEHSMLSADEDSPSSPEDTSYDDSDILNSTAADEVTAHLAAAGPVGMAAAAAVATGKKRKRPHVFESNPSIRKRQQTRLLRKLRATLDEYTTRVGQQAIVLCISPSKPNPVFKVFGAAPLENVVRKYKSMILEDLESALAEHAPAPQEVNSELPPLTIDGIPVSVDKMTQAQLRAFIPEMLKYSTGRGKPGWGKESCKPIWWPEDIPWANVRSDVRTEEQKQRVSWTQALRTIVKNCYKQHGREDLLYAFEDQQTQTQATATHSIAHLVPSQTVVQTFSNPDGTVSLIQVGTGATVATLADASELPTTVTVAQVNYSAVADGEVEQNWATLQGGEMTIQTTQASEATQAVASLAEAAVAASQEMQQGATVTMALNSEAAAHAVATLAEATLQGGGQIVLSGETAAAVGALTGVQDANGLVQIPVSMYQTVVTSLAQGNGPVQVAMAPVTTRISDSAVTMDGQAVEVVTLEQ
Method in brief: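 Multiplexed cis-reporter assay, HepG2 cells, 24 h treatment. Total RNA → oligo(dT) RT → PCR with reporter-specific primers → 6-FAM primer extension → HpaI cut → CE. Bidirectional fit vs DMSO.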

[2] = ATG_NFI_CIS: Attagene CIS-FACTORIAL HepG2 Assay for human Nuclear Factor I (NFI) (AID 2282989); conditions: HepG2 cis-regulatory reporter, NFI response element transcription; actives raise or lower the signal
Method in brief: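 HepG2, transient MRTU, 24 h exposure; RNA→cDNA→PCR→FAM label→HpaI→CE fluorescence. Bidirectional fit, DMSO = baseline.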

[3] = molecular target: Myc proto-oncogene protein (Homo sapiens) (UniProt P01106); assay: ATG_Myc_CIS: Attagene CIS-FACTORIAL HepG2 Assay for human Myelocytomatosis (Myc) Proto-Oncogene Transcription Factor (AID 2282990); conditions: HepG2, Attagene cis-reporter transcription factor activity; actives raise or lower the signal
Sequence of Myc proto-oncogene protein (Homo sapiens) (P01106 whole entry, looked up, the tested form may be a part): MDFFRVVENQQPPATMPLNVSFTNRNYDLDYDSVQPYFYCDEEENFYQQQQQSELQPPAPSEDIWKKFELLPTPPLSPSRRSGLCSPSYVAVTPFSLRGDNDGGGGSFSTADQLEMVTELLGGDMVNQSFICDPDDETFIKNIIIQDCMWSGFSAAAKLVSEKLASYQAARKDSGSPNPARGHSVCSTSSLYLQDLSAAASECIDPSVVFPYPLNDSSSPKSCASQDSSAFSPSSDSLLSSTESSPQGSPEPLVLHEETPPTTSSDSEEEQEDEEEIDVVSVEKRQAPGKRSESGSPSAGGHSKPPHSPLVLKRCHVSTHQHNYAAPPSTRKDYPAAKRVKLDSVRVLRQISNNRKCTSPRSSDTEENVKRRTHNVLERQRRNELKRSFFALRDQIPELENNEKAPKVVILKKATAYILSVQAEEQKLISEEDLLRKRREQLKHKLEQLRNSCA
Method in brief: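 Read-out: fluorescent reporter mRNA fragments resolved by capillary electrophoresis after RT-PCR. Human HepG2 liver cells carried transfected cis-element reporter units and were dosed for 24 h. Gain or loss of signal fitted relative to DMSO baseline.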

[4] = ATG_NF_kB_CIS: Attagene CIS-FACTORIAL HepG2 Assay for human Nuclear Factor Kappa B (NF-kB) (AID 2282991); conditions: HepG2 Attagene cis-factorial NF-kB reporter mRNA; actives raise or lower the signal
Method in brief: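 Transient MRTU transfection of human HepG2 liver cells → 24 h chemical exposure → total RNA, oligo(dT) RT → PCR, 6-FAM primer extension, HpaI digest 2 h 37 C → CE fragment analysis. Bidirectional fitting, DMSO negative control.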

[5] = ATG_NRF2_ARE_CIS: Attagene CIS-FACTORIAL HepG2 Assay for human Nuclear Factor Erythroid 2 Related Factor 2 (NFR2) response to Antioxidant Response Elements (ARE) (AID 2282992); conditions: HepG2 Attagene ARE/NRF2 reporter, transcription factor activity; actives raise or lower the signal;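 as to AC50: reporter mRNA level measured by RT-PCR and capillary electrophoresis fluorescence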
Method in brief: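 Using transiently transfected HepG2 cells exposed for 24 h, reporter mRNA levels were determined by RT-PCR with fluorescent primer extension and capillary electrophoresis, analysed for gain or loss of signal against DMSO.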

[6] = ATG_Oct_MLP_CIS: Attagene CIS-FACTORIAL HepG2 Assay for human Octamer-Binding Transcription Factor (Oct) (AID 2282993); conditions: HepG2 Attagene cis-factorial Oct reporter, mRNA; actives raise or lower the signal
Method in brief: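 Multiplexed cis-reporter assay in human liver HepG2 cells, 24 h incubation. Reporter RNA amplified and labelled, then resolved by capillary electrophoresis; DMSO serves as negative control and baseline.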

[7] = molecular target: Cellular tumor antigen p53 (Homo sapiens) (UniProt P04637); assay: ATG_p53_CIS: Attagene CIS-FACTORIAL HepG2 Assay for human p53 Transcription Factor (AID 2282994); conditions: HepG2 p53 cis-element reporter, Attagene mRNA; actives raise or lower the signal
Sequence of Cellular tumor antigen p53 (Homo sapiens) (P04637 whole entry, looked up, the tested form may be a part): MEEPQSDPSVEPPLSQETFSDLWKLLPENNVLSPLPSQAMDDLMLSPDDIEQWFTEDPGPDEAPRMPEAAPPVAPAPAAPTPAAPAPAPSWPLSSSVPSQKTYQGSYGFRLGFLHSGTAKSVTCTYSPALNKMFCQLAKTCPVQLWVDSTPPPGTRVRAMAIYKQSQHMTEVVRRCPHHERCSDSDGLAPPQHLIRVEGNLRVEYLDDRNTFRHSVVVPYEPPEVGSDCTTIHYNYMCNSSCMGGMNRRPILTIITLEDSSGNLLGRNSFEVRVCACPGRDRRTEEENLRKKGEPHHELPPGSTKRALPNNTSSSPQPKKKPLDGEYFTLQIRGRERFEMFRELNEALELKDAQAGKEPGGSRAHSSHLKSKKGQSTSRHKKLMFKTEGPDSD
Method in brief: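 In HepG2 cells, reporter transcription units under cis-regulatory promoters were transiently introduced. Following 24 h treatment, RNA was processed to labelled, digested cDNA fragments read by capillary electrophoresis; fitting was bidirectional versus DMSO.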

[8] = BSK_3C_TissueFactor: BioMAP Diversity Plus: 3C Assay for Tissue Factor Biomarker Activity (AID 2282997); conditions: BioMAP 3C HUVEC, tissue factor biomarker readout; actives raise or lower the signal
Method in brief: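 Readout: Tissue Factor ELISA. Cells: human primary umbilical vein endothelium. Time: 24 h after dosing. Analysis: bidirectional fit, DMSO baseline.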

[9] = BSK_3C_uPAR: BioMAP Diversity Plus: 3C Assay for Urokinase-type plasminogen activator receptor (uPAR) Biomarker Activity (AID 2282998); conditions: BioMAP 3C HUVEC, uPAR biomarker ELISA; actives raise or lower the signal
Method in brief: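 Dose primary human umbilical vein endothelial cells, incubate 24 h, measure cell-surface uPAR by ELISA, then fit the signal in both directions against the DMSO negative control.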

[10] = BSK_3C_VCAM1: BioMAP Diversity Plus: 3C Assay for Vascular cell adhesion molecule 1 (VCAM1) Biomarker Activity (AID 2282999); conditions: BioMAP 3C HUVEC, VCAM1 ELISA, cytokine-stimulated; actives raise or lower the signal
Method in brief: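 HUVEC primary cells, 24 h compound exposure; VCAM-1 by ELISA; gain/loss of signal fitted bidirectionally vs DMSO baseline.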

Measured: AC50

O=C(O)C=C(C(F)(F)F)C(F)(F)F
inactive: [1] | [2] | [3] | [4] | [6] | [7] | [8] | [9]
active: [4] 68.2 µM | [5] 1.89 µM and 3.02 µM | [10] 22.4 µM and 8.91 µM

FC(F)(F)C(F)(F)C(F)(F)C(F)(F)CCI
inactive: [1] | [2] | [3] | [4] | [5] | [6] | [7] | [8] | [9] | [10]
active: [5] 79.7 µM

CCCCCCS
not listed: [8] | [9] | [10]
inactive: all other assays above

Nc1ccc(Oc2cccc(Oc3ccc(N)cc3)c2)cc1
inactive: [3] | [4]
active: [1] 76.4 µM | [2] 166 µM | [5] 26.5 µM | [6] 24.9 µM | [7] 26.7 µM

[Co]
not listed: [8] | [9] | [10]
inactive: all other assays above

CNC(=S)NC
not listed: [8] | [9] | [10]
inactive: all other assays above

CCN(CC)c1ccc2c(C)cc(=O)oc2c1
active: [5] 59.3 µM | [8] 20 µM
inactive: all other assays above

CCO[Si](CCC(F)(F)C(F)(F)C(F)(F)C(F)(F)C(F)(F)C(F)(F)F)(OCC)OCC
inactive: all assays above

C(=C(c1ccccc1)c1ccccc1)c1ccccc1
active: [5] 25.2 µM
not listed: [8] | [9] | [10]
inactive: all other assays above

CC/C=C\CCOC(C)=O
not listed: [8] | [9] | [10]
inactive: all other assays above

c1ccc(-c2ccccc2-c2ccccc2)cc1
inactive: [1] | [3] | [4] | [6] | [7]
active: [2] 100 µM | [5] 32.9 µM

CC/C=C\CCOC(=O)c1ccccc1
not listed: [8] | [9] | [10]
inactive: all other assays above

O=C(CC(=O)C(F)(F)C(F)(F)F)C(F)(F)F
inactive: [1] | [2] | [3] | [4] | [6] | [7] | [8] | [9] | [10]
active: [4] 150 µM | [5] 94.6 µM and 109 µM | [7] 112 µM

O=C(OCCOCCOCCOC(=O)c1ccccc1)c1ccccc1
not listed: [8] | [9] | [10]
inactive: all other assays above

CCC(=O)OCCc1ccccc1
not listed: [8] | [9] | [10]
inactive: all other assays above

CC(C)OC(=O)c1ccccc1C(=O)OC(C)C
inactive: [1] | [2] | [3] | [4] | [5] | [6]

CC(C)(C)c1ccc(OC2CCCCC2O)cc1 (stereo unspecified)
active: [5] 20.5 µM
not listed: [8] | [9] | [10]
inactive: all other assays above

O=C(Cl)C(F)(F)C(F)(F)C(F)(F)C(F)(F)C(F)(F)C(F)(F)C(F)(F)C(F)(F)F
active: [5] 15.8 µM | [6] 47.1 µM | [7] 54.3 µM | [8] 53.4 µM | [9] 30 µM and 46 µM
inactive: [1] | [2] | [3] | [4] | [8] | [9] | [10]

Cc1cccc(N(C)C)c1
not listed: [8] | [9] | [10]
inactive: all other assays above

Nc1ccc(S(=O)(=O)Nc2nccs2)cc1
not listed: [8] | [9] | [10]
inactive: all other assays above

CC(Cc1ccc(O)c(O)c1)C(C)Cc1ccc(O)c(O)c1 (stereo unspecified)
inactive: [1] | [3] | [7]
active: [2] 19 µM | [4] 55.3 µM | [5] 22.8 µM | [6] 20.6 µM

CC(C)c1ccccc1N
not listed: [8] | [9] | [10]
inactive: all other assays above

c1ccc(B(c2ccccc2)c2ccccc2)cc1
active: [2] 26.7 µM | [5] 33.9 µM | [6] 43.3 µM
inactive: [1] | [3] | [4] | [7]

OCCCC(F)(F)C(F)(F)C(F)(F)C(F)(F)C(F)(F)C(F)(F)C(F)(F)F
active: [1] 126 µM | [2] 71.1 µM and 267 µM | [3] 79.9 µM | [4] 73.6 µM | [5] 67.1 µM and 133 µM | [6] 50 µM and 245 µM | [8] 54.8 µM and 21.6 µM | [9] 44.8 µM and 43.5 µM | [10] 24.3 µM and 20.5 µM
inactive: [1] | [3] | [4] | [7]

COC(=O)C1CCC(C(=O)OC)CC1 (stereo unspecified)
inactive: [1] | [2] | [3] | [4] | [5] | [6] | [7]
active: [5] 163 µM

CC(C)=CCCC(C)CCOC(=O)C(C)C (stereo unspecified)
not listed: [8] | [9] | [10]
inactive: all other assays above

O=C(O)C(F)(F)C(F)(F)C(F)(F)C(F)(F)C(F)(F)C(F)(F)C(F)(F)C(F)(F)Cl
inactive: [1] | [2] | [3] | [4] | [5] | [8] | [9]
active: [5] 12.7 µM | [6] 50 µM and 57.9 µM | [7] 57.7 µM and 69.5 µM | [8] 54.4 µM | [9] 44.9 µM | [10] 48.7 µM

CCCCOc1ccc(N)cc1
not listed: [8] | [9] | [10]
inactive: all other assays above

OC[C@@H](O)[C@@H](O)[C@H](O)[C@@H](O)CO
not listed: [8] | [9] | [10]
inactive: all other assays above

O=S(=O)(O)c1ccc2ccccc2c1
not listed: [8] | [9] | [10]
inactive: all other assays above

COC(OC(C)=O)c1ccccc1 (stereo unspecified)
not listed: [8] | [9] | [10]
inactive: all other assays above

C=CC(F)(F)C(F)(F)C(F)(F)C(F)(F)C(F)(F)C(F)(F)C(F)(F)C(F)(F)C=C
inactive: all assays above

CCCCCCOC(=O)c1ccccc1
not listed: [8] | [9] | [10]
inactive: all other assays above

CCN(Cc1cccc(S(=O)(=O)O)c1)c1ccc(C(=C2C=CC(=[N+](CC)Cc3cccc(S(=O)(=O)O)c3)C=C2)c2ccc(O)cc2S(=O)(=O)[O-])cc1
inactive: [1] | [2] | [3] | [4] | [5] | [6]

C=CC(=O)OCC(F)(F)C(F)(F)C(F)(F)C(F)(F)C(F)(F)C(F)(F)C(F)(F)F
active: [5] 50 µM
inactive: all other assays above

CCCCCCOC(=O)c1ccccc1O
active: [8] 48 µM and 38.5 µM | [9] 24.5 µM and 41.1 µM | [10] 38.1 µM and 37.2 µM
inactive: all other assays above

O=C(O)C(F)(F)C(F)(F)C(F)(F)C(F)(F)C(F)(F)C(F)(F)C(F)(F)C(F)(F)C(F)(F)C(F)(F)C(F)(F)C(F)(F)C(F)(F)F
active: [4] 26.2 µM | [5] 26.1 µM
inactive: all other assays above

FC(F)(F)C(F)(F)CNCC(F)(F)C(F)(F)F
inactive: all assays above

OCCCC(F)(F)C(F)(F)C(F)(F)F
inactive: all assays above

O=C(O)C(F)(OC(F)(F)C(F)(OC(F)(F)C(F)(OC(F)(F)C(F)(F)C(F)(F)F)C(F)(F)F)C(F)(F)F)C(F)(F)F (stereo unspecified)
inactive: all assays above

OCC(F)(F)C(F)(F)C(F)(F)C(F)(F)C(F)(F)C(F)(F)F
active: [5] 225 µM | [7] 257 µM
inactive: all other assays above

C=CC(=O)OCC(F)(F)C(F)(F)C(F)(F)C(F)(F)COC(=O)C=C
inactive: [1]
active: [2] 50 µM | [3] 65.2 µM | [4] 38.4 µM | [5] 12.8 µM | [6] 21.5 µM | [7] 79.4 µM | [8] 24.9 µM and 35.5 µM | [9] 22.9 µM and 28.2 µM | [10] 26.7 µM and 21.6 µM

NC(=O)C(F)(F)C(F)(F)C(F)(F)C(F)(F)F
inactive: all assays above

C=C(C)C(=O)OCC(F)(F)C(F)(F)C(F)(F)C(F)(F)C(F)(F)C(F)(F)C(F)(F)F
inactive: all assays above

CCCCCCCCCCCCCCCC[N+](C)(C)Cc1ccccc1
active: [3] 25.1 µM | [8] 20 µM | [9] 20 µM | [10] 8.49 µM
inactive: all other assays above

C=CC(F)(F)C(F)(F)C(F)(F)C(F)(F)C(F)(F)C(F)(F)C(F)(F)C(F)(F)F
inactive: all assays above

FC(F)(F)C(F)(F)C(F)(F)C(F)(F)C(F)(F)C(F)(F)C(F)(F)Br
inactive: all assays above
